Results from PubChem BioAssay (Tox21).
Results filed as inconclusive are left out. Calls of active or inactive are those of the source. Unless noted, calls follow the shape of the full dose curve.

Assays:
[1] = Nuclear factor erythroid 2-related factor 2/antioxidant responsive element (Nrf2/ARE) small molecule agonists: qHTS cell viability counter screen in human keratinocytes (AID 1919968; active = well fitted curve in the direction sought with a large enough effect in the repeat runs; an effect the other way counts as inactive or inconclusive; also: nearly all actives have a fitted effect of over 55% in size)
Outline: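 After a 5 h attachment period, ARE-reporter keratinocytes were dosed with compounds in DMSO and then cultured 23 h at 37 C. Cell viability came from CellTiter-Fluor signal read after a further 1 h.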

[2] = Nuclear factor erythroid 2-related factor 2/antioxidant responsive element (Nrf2/ARE) small molecule agonists: luciferase reporter gene qHTS assay in human keratinocytes (AID 1919969); also: nearly all actives have a fitted effect of over 35% in size
[3] = molecular target: Gonadotropin-releasing hormone receptor (Homo sapiens) (UniProt P30968); test: Human gonadotropin-releasing hormone receptor (GnRHR) small molecule agonists, calcium flux assay in GnRHR-HEK293 cells (AID 1920063); also: nearly all actives have a fitted effect of over 35% in size
Chain of Gonadotropin-releasing hormone receptor (Homo sapiens) (P30968 whole entry, looked up): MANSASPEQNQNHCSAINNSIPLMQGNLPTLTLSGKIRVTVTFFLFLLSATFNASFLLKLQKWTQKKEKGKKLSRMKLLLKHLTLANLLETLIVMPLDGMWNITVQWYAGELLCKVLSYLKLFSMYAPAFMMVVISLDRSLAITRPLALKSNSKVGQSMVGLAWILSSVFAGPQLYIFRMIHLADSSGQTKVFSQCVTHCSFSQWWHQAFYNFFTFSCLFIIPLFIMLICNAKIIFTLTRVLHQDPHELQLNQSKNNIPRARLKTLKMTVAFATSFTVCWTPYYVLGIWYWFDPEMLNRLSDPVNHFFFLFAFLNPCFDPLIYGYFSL
Outline: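 We seeded human GnRHR-expressing HEK293 cells for 18 hours, loaded them with calcium dye for an hour at 37 C, added test compounds, and recorded fluorescence intensity kinetically for three minutes.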

[4] = molecular target: KiSS-1 receptor (Homo sapiens) (UniProt Q969F8); test: Human kisspeptin (KISS1R) small molecule agonists, calcium flux assay in KISS1R-HEK293 cells (AID 1920064; active = well fitted curve in the direction sought with a large enough effect in the repeat runs; an effect the other way counts as inactive or inconclusive)
Chain of KiSS-1 receptor (Homo sapiens) (Q969F8 whole entry, looked up): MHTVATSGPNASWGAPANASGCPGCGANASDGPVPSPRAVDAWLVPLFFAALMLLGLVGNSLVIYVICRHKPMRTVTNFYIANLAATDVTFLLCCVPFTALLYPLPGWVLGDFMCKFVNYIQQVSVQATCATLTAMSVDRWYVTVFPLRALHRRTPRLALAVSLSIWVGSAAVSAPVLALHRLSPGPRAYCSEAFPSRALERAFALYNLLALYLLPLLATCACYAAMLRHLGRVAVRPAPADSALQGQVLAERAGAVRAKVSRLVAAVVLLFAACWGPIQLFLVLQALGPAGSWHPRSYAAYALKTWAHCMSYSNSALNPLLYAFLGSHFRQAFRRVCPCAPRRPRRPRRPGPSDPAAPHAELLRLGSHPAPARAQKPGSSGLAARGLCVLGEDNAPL
Outline: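 Kinetic calcium assay, 1 s sampling over 3 min at Ex/Em 480/540, in HEK293 cells engineered with human KISS1R; compounds delivered in DMSO after 1 h dye loading.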

[5] = G protein-coupled receptor (GPCR) small molecule agonists, calcium flux assay: HEK293 wild type cell line counter screen (AID 1920065)
Outline: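 Calcium-sensitive dye, loaded 1 h at 37 C into cells cultured 18 h, reports compound-evoked calcium release as fluorescence (Ex/Em 480/540), measured over 3 min. Agonist mode; 15-point titrations, triplicate.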

[6] = p53 small molecule agonists, cell-based qHTS assay with human liver microsomes: qHTS cell viability counter screen (AID 1963579); also: nearly all actives have a fitted effect of over 45% in size
Outline: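 Metabolically activated exposure: compounds, human liver microsomes and NADPH (0.5 mg/mL final apiece) were added to p53RE-bla cells seeded 5 h earlier, left 16 h at 37 C, and then assessed for viability by CellTiter-Glo luminescence.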

[7] = p53 small molecule agonists, cell-based qHTS assay with rat liver microsomes: qHTS cell viability counter screen (AID 1963580); also: nearly all actives have a fitted effect of over 45% in size
Outline: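 HCT-116 p53RE-bla, 4,000 cells/well, 5 h pre-incubation; cpd + rat liver microsomes 0.5 mg/mL + NADPH 0.5 mg/mL (final); 16 h, 37 C; CellTiter-Glo, 30 min RT; luminescence.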

[8] = p53 small molecule agonists, cell-based qHTS assay: qHTS cell viability counter screen (AID 1963581); also: nearly all actives have a fitted effect of over 45% in size
Outline: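 Following 5 h attachment, HCT-116 p53RE-bla cells took up compound for 16 h at 37 C; the reporter was read with B/G FRET substrate (2 h RT), and viability then via CellTiter-Glo ATP luminescence.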

[9] = molecular target: 5-hydroxytryptamine receptor 2A (Homo sapiens) (UniProt P28223); test: 5-hydroxytryptamine receptor 2A (HTR2A) small molecule antagonists, cell-based qHTS assay (AID 1963586); also: nearly all actives have a fitted effect of over 45% in size
Chain of 5-hydroxytryptamine receptor 2A (Homo sapiens) (P28223 whole entry, looked up): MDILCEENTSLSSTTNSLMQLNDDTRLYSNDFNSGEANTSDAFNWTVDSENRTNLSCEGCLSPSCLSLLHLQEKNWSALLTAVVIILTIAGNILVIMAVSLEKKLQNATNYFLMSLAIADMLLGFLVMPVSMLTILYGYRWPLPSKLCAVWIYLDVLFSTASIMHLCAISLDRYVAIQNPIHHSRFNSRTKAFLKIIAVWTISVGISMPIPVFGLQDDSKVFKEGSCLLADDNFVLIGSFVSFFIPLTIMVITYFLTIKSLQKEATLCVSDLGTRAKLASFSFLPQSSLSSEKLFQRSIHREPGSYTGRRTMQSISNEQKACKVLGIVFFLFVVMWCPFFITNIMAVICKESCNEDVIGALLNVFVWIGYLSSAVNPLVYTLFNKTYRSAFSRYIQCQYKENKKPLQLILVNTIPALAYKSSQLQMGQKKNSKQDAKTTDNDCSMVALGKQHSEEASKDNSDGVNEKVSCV
Outline: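 Antagonist-mode intracellular calcium assay: DOI (4 nM) added after 5 min compound pre-incubation at room temperature to dye-loaded HTR2A-CHO cells. Fluorescence followed for 3 min, sampled every second.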

[10] = molecular target: 5-hydroxytryptamine receptor 2A (Homo sapiens) (UniProt P28223); test: 5-hydroxytryptamine receptor 2A (HTR2A) small molecule agonists, cell-based qHTS assay (AID 1963587); also: nearly all actives have a fitted effect of over 30% in size
Outline: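 Kinetic calcium-flux fluorescence (2 min, 1 sec intervals) after compound addition in agonist mode. HTR2A-CHO cells were cultured 18 h, then dye-loaded 1 h at 37 C.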

[11] = molecular target: Muscarinic acetylcholine receptor M1 (Homo sapiens) (UniProt P11229); test: Cholinergic receptor muscarinic 1 (CHRM1) small molecule antagonists, cell-based qHTS assay (AID 1963588); also: nearly all actives have a fitted effect of over 40% in size; also: potency is read from the fitted curve at half-maximal effect
Chain of Muscarinic acetylcholine receptor M1 (Homo sapiens) (P11229 whole entry, looked up): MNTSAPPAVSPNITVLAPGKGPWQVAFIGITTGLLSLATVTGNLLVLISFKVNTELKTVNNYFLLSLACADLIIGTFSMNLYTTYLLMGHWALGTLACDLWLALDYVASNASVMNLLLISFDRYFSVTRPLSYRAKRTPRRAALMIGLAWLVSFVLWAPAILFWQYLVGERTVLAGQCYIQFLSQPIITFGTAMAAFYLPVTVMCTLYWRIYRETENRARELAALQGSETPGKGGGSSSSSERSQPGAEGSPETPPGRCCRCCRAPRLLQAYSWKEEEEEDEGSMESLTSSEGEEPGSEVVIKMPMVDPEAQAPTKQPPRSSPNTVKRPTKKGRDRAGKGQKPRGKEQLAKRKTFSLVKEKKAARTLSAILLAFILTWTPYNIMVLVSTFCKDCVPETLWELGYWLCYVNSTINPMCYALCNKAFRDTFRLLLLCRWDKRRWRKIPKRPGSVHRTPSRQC
Outline: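 CHRM1-CHO calcium-flux assay, antagonist mode. Cells were seeded 18 h, dye-loaded 1 h at 37 C and given compound for 5 min at RT, then acetylcholine was added at 50nM. FDSS fluorescence was read 3 min; 15 concentrations, three runs.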

[12] = molecular target: Muscarinic acetylcholine receptor M1 (Homo sapiens) (UniProt P11229); test: Cholinergic receptor muscarinic 1 (CHRM1) small molecule agonists, cell-based qHTS assay (AID 1963589); also: nearly all actives have a fitted effect of over 35% in size
Outline: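 Measures agonist-induced intracellular calcium rise. Stable human CHRM1 CHO line, 1 h dye load at 37 C, compounds from DMSO, kinetic fluorescence read.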

[13] = cAMP Responsive Elements (CRE) small molecule agonists, cell-based qHTS assay (AID 1963590)
Outline: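 A CRE-responsive beta-lactamase reporter in HEK 293T cells was used. Treatment ran 3 h at 37 C; detection used LiveBLAzer B/G FRET substrate for 2 h at room temperature.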

[14] = cAMP Responsive Elements (CRE) small molecule antagonists, cell-based qHTS assay (AID 1963591; active = well fitted inhibition curve with a large enough effect in the signal ratio in the repeat runs, not every such curve was filed as active; the % refers to the signal ratio)
Outline: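 HEK293T cells carrying a CRE-driven beta-lactamase reporter receive compound and NKH477 (0.25 uM final) for 3 h. Fluorescence from LiveBLAzer B/G FRET substrate is read after 2 h at room temperature.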

[15] = molecular target: Beta-2 adrenergic receptor (Homo sapiens) (UniProt P07550); test: Adrenergic beta2 receptor (ADRB2) small molecule antagonists, cell-based qHTS assay (AID 1963592); also: series mostly up to about 92 µM; nearly all actives have a fitted effect of over 50% in size
Chain of Beta-2 adrenergic receptor (Homo sapiens) (P07550 whole entry, looked up): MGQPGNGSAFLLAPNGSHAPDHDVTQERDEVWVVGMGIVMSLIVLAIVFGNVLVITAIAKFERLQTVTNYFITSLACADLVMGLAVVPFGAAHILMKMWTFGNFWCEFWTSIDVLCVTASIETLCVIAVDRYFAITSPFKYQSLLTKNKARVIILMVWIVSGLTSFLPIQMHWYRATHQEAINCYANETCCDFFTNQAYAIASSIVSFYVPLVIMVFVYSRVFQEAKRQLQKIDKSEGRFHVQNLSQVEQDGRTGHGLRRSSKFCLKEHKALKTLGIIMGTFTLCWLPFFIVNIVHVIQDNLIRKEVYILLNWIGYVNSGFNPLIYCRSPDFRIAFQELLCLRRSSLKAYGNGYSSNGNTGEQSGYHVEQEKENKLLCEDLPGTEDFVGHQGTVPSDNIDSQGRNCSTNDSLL
Outline: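 Cells (CHO, stable ADRB2 overexpression) incubated 18-20hr at 37C; compounds added from DMSO; agonist mix (1nM isoproterenol, 100uM IBMX, 25uM Ro-20-1724) added; 0.5hr RT; d2-cAMP and anti-cAMP-cryptate added; 1hr RT; 665/615 nm read.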

[16] = molecular target: Beta-2 adrenergic receptor (Homo sapiens) (UniProt P07550); test: Adrenergic beta2 receptor (ADRB2) small molecule agonists, cell-based qHTS assay (AID 1963593);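 also: CHO cells stably overexpressing human ADRB2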
Outline: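 CHO cells stably over-expressing ADRB2 were plated overnight at 37C, then dosed with compounds plus a stimulation mix containing 100uM IBMX and 25uM Ro-20-1724 for 0.5hr at room temperature. cAMP was measured by HTRF competition, 1hr.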

[17] = molecular target: D(2) dopamine receptor (Homo sapiens) (UniProt P14416); test: Dopamine D2 receptor (DRD2) small molecule agonists, cell-based qHTS assay (AID 1963594); also: nearly all actives have a fitted effect of over 35% in size
Chain of D(2) dopamine receptor (Homo sapiens) (P14416 whole entry, looked up): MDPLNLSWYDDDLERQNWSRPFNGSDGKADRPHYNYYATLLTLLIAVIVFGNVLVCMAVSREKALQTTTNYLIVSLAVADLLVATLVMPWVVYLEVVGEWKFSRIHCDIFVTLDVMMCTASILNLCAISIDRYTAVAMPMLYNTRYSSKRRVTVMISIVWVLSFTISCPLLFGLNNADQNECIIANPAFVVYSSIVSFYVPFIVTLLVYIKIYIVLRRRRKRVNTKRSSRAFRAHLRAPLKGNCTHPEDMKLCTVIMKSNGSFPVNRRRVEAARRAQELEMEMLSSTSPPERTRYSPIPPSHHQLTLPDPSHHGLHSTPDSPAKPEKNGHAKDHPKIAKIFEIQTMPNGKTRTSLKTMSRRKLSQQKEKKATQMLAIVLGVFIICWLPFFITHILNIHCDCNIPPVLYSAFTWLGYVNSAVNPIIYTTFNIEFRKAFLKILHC
Outline: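 cAMP accumulation in DRD2-HEK293 cells measured by HTRF after 1 h detection; compounds added 10 min before NKH477 (200nM […]) forskolin-analogue stimulation, 30 min at room temperature, with Ro20-1724 present at 0.1 mM final.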

[18] = molecular target: D(2) dopamine receptor (Homo sapiens) (UniProt P14416); test: Dopamine D2 receptor (DRD2) small molecule antagonists, cell-based qHTS assay (AID 1963595; active = well fitted inhibition curve with a large enough effect in the signal ratio in the repeat runs, with a control signal flat; the % refers to the signal ratio)
Outline: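 HEK293 cells stably expressing DRD2, preincubated with 0.1 mM Ro20-1724 and compounds 10 min, were stimulated with 200 nM NKH477 plus 12 nM quinpirole for 30 min at room temperature; cAMP measured by HTRF (665/620 nm).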
% is scaled to controls: 0 for no effect and ±100 for the full control effect.

CCCCC=O
inactive: Potency [1] | Potency [2] | Potency [3] | Potency [4] | Potency [5] | Potency [6] | Potency [7] | Potency [8] | Potency [9] | Potency [10] | Potency [11] | Potency [12] | Potency [13] | Potency [14] | Potency [15] | Potency [16] | Potency [17] | Potency [18]

CCCCNc1ccc(C(=O)OCCN(CC)CC)cc1
active: Potency [11] 3.26 µM
inactive: Potency [1] | Potency [2] | Potency [3] | Potency [4] | Potency [5] | Potency [6] | Potency [7] | Potency [8] | Potency [9] | Potency [10] | Potency [12] | Potency [13] | Potency [14] | Potency [15] | Potency [16] | Potency [17] | Potency [18]

CCCCCCCCCCCCCCCCCBr
inactive: activity change, negative = cytotoxicity [1] 2.19% [at 19 µM] | activity, positive = activation [2] -1.2% [at 19 µM] | activity change [3] 0.321% [at 11.8 µM, active compounds read high] | activation [4] 0.212% [at 15.8 µM] | activation [5] -0.0398% [at 11.8 µM] | activity change, negative = cytotoxicity [6] 5.38% [at 13.5 µM] | activity change, negative = cytotoxicity [7] 0.54% [at 13.5 µM] | activity change, negative = cytotoxicity [8] 3.13% [at 13.5 µM] | activity, negative = inhibition [9] 31.5% [at 12.7 µM] | activation [10] 0.832% [at 15.9 µM] | activity, negative = inhibition [11] 7.9% [at 12.6 µM] | activation [12] -0.0212% [at 15.8 µM] | activation [13] -0.0773% [at 19 µM] | activity change, negative = inhibition [14] -5.99% [at 18.9 µM] | activity change, negative = inhibition [15] 0.719% [at 19 µM] | activation [16] 8.09% [at 19 µM] | activation [17] -0.0433% [at 19 µM] | activity change, negative = inhibition [18] 0.232% [at 18.9 µM]

CC(C)(C)c1ccc(N)cc1
inactive: Potency [1] | Potency [2] | Potency [3] | Potency [4] | Potency [5] | Potency [6] | Potency [7] | Potency [8] | Potency [9] | Potency [10] | Potency [11] | Potency [12] | Potency [13] | Potency [14] | Potency [15] | Potency [16] | Potency [17] | Potency [18]

CN(C)C(=O)COC(=O)Cc1ccc(OC(=O)c2ccc(N=C(N)N)cc2)cc1
inactive: Potency [1] | Potency [2] | Potency [3] | Potency [4] | Potency [5] | Potency [6] | Potency [7] | Potency [8] | Potency [9] | Potency [10] | Potency [11] | Potency [12] | Potency [13] | Potency [14] | Potency [15] | Potency [16] | Potency [17] | Potency [18]

N[C@@H](CCC(=O)O)C(=O)O
inactive: Potency [1] | Potency [2] | Potency [3] | Potency [4] | Potency [5] | Potency [6] | Potency [7] | Potency [8] | Potency [9] | Potency [10] | Potency [11] | Potency [12] | Potency [13] | Potency [14] | Potency [15] | Potency [16] | Potency [17] | Potency [18]

COC(=O)c1ccccc1OC
inactive: Potency [1] | Potency [2] | Potency [3] | Potency [4] | Potency [5] | Potency [6] | Potency [7] | Potency [8] | Potency [9] | Potency [10] | Potency [11] | Potency [12] | Potency [13] | Potency [14] | Potency [15] | Potency [16] | Potency [17] | Potency [18]

O=C(O)c1c(Cl)ccc(Cl)c1Cl
inactive: Potency [1] | Potency [2] | Potency [3] | Potency [4] | Potency [5] | Potency [6] | Potency [7] | Potency [8] | Potency [9] | Potency [10] | Potency [11] | Potency [12] | Potency [13] | Potency [14] | Potency [15] | Potency [16] | Potency [17] | Potency [18]

C#CC(O)C(CC)CCCC (centres undefined)
inactive: Potency [1] | Potency [2] | Potency [3] | Potency [4] | Potency [5] | Potency [6] | Potency [7] | Potency [8] | Potency [9] | Potency [10] | Potency [11] | Potency [12] | Potency [13] | Potency [14] | Potency [15] | Potency [16] | Potency [17] | Potency [18]

CC1(C)CCC[C@]2(C)[C@H]3CCO[C@]3(C)CC[C@@H]12
inactive: Potency [1] | Potency [2] | Potency [3] | Potency [4] | Potency [5] | Potency [6] | Potency [7] | Potency [8] | Potency [9] | Potency [10] | Potency [11] | Potency [12] | Potency [13] | Potency [14] | Potency [15] | Potency [16] | Potency [17] | Potency [18]

CC(C)CCOCc1ccccc1
inactive: Potency [1] | Potency [2] | Potency [3] | Potency [4] | Potency [5] | Potency [6] | Potency [7] | Potency [8] | Potency [9] | Potency [10] | Potency [11] | Potency [12] | Potency [13] | Potency [14] | Potency [15] | Potency [16] | Potency [17] | Potency [18]

COC(Cc1ccccc1)OC
inactive: Potency [1] | Potency [2] | Potency [3] | Potency [4] | Potency [5] | Potency [6] | Potency [7] | Potency [8] | Potency [9] | Potency [10] | Potency [11] | Potency [12] | Potency [13] | Potency [14] | Potency [15] | Potency [16] | Potency [17] | Potency [18]

OC/C=C/c1ccccc1
inactive: Potency [1] | Potency [2] | Potency [3] | Potency [4] | Potency [5] | Potency [6] | Potency [7] | Potency [8] | Potency [9] | Potency [10] | Potency [11] | Potency [12] | Potency [13] | Potency [14] | Potency [15] | Potency [16] | Potency [17] | Potency [18]

CC(C)COC(=O)C(C)C
inactive: Potency [1] | Potency [2] | Potency [3] | Potency [4] | Potency [5] | Potency [6] | Potency [7] | Potency [8] | Potency [9] | Potency [10] | Potency [11] | Potency [12] | Potency [13] | Potency [14] | Potency [15] | Potency [16] | Potency [18]

CC1=C(C=O)C(C)(C)CCC1
inactive: Potency [1] | Potency [2] | Potency [3] | Potency [4] | Potency [5] | Potency [6] | Potency [7] | Potency [8] | Potency [9] | Potency [10] | Potency [11] | Potency [12] | Potency [13] | Potency [14] | Potency [15] | Potency [16] | Potency [17] | Potency [18]
